Data on 63 compounds can be found in PubChem BioAssay AID588856 (National Center for Advancing Translational Sciences (NCATS), 2011).

Structures are written as SMILES. Screen size: about 410,000 compounds; about 3,100 (0.76%) were called active. A call without a number means that no potency is given here. Calls come from the whole dose curve; as a rule, active = well fitted cell-killing curve with a large enough effect; inactive = no such curve, though single readings can be large or run the other way. This excerpt belongs to a sample that is enriched for actives.
Potency is the fitted concentration of half-maximal effect.

This assay can be described thus: qHTS for Inhibitors of TGF-b: Cytotox Counterscreen. Conditions: HepG2 CAGA-GFP viability, ATP luminescence, 18 h; series mostly up to 46.1 µM. The procedure, abridged: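 HepG2 CAGA-GFP cells (1000/well, DMEM with 1% FBS) received compound, then TGF-beta at 500 pg/mL final, and were incubated 18 hours at 37 degrees C. Viability was read by CellTiter-Glo luminescence. Media-only wells were set as complete cell-killing and DMSO as no toxicity.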
On the technique in general: In qHTS, concentration-response curves come from the screen itself.
In the case of `COCCCNC(=O)c1c(NC(=O)c2cc(=O)c3cc(C)c(C)cc3o2)sc2c1CCCC2`, the Potency result is “inactive”.
Consider `Cc1cc(OC(C)C(=O)Nc2sc3c(c2C(N)=O)CCCC3)ccc1Cl` (stereo not drawn), for which the Potency entry is “inactive”.
For the compound `Cn1c(SCC(=O)Nc2cccc(NC(=O)c3cccs3)c2)nnc1-c1ccncc1`, the Potency result was “inactive”.
As for `Fc1ccc(CSc2nc(NCc3ccccc3)c3ccccc3n2)cc1`, the Potency entry is “inactive”.
On to `O=C(/C=C/Sc1ncn[nH]1)c1ccc(Cl)cc1`, for which the Potency was 12.6 µM (active).
As for `COc1ccc(-c2nc3cc(C)ccn3c2NC2CCCCC2)cc1SC1CCCCC1`, the Potency entry is “inactive”.
For `COC(=O)c1cc(C)sc1NC(=O)CC1Nc2ccccc2NC1=O` (stereo not drawn), the Potency result was “inactive”.
In the case of `CN(C)C(CNC(=O)Cc1ccc([N+](=O)[O-])cc1)c1ccccc1` (stereo not drawn), the Potency entry is “inactive”.
Under `CCS(=O)(=O)c1nc(S(=O)(=O)c2ccc(C)cc2)c(NCc2ccc(Cl)cc2)s1` stands “inactive”; under `Oc1c(Cl)cc(Cl)c(Cl)c1Cc1c(O)c(Cl)cc(Cl)c1Cl`, 10 µM (active).
As to `O=C(CSc1nc2nccnc2c(=O)n1CCc1c[nH]c2ccccc12)Nc1ccccc1F`, the Potency result was “inactive”.
Under `COc1ccc(C(CCN(Cc2ccc(OC)c(OC)c2)C(=O)CCl)c2ccccc2)cc1` (stereo not drawn) stands 11.2 µM (active).
In the case of `CCn1cc(C(=O)NCCc2ccccc2)c(=O)c2cc(S(=O)(=O)N3CCCCCC3)ccc21` it was “inactive”; in that of `COc1ccc(CN2C(CC(=O)Nc3cccnc3)c3ccc(C(F)(F)F)cc3S2(=O)=O)cc1` (stereo not drawn), “inactive”.
As for `O=C(c1ccc2ccccc2n1)N1CCN(c2ccccc2Cl)CC1`, the Potency entry was “inactive”.
Turning to `COc1cc(NC(=O)c2[nH]cnc2C(N)=O)cc(C(=O)Nc2cccc(C(F)(F)F)c2)c1`, the Potency is 7.08 µM (active).
Under `CCOC(=O)c1c(NC(=O)C2CCN(S(=O)(=O)c3ccc(Cl)cc3)CC2)sc2c1CCCC2` stands “inactive”; under `COc1ccc(C)cc1Nc1nc2ccccc2c2nnc(C)n12`, “inactive”; under `O=S(=O)(c1ccc(Br)cc1)N1CCC(c2nc3ccccc3[nH]2)CC1`, “inactive”.
In the case of `COCCNC(=O)c1ccc2c(c1)N(Cc1cccc(Cl)c1)C(=O)c1ccccc1S2(=O)=O` it was “inactive”; in that of `CCOC(=O)c1c(C)[nH]c(C)c1S(=O)(=O)N(C)CC(=O)N1CCN(c2ccccc2)CC1`, “inactive”.
As for `CCOc1ccc(C(=O)N2CCN(CCc3ccccn3)CC2)cc1`, the Potency entry was “inactive”.
In the case of `C=COC(=O)N1CCN(/[N+]([O-])=N/Oc2ccc([N+](=O)[O-])cc2[N+](=O)[O-])CC1` it was “inactive”; in that of `O=C1/C(=C\c2ccc([N+](=O)[O-])cc2)CS(=O)(=O)C/C1=C/c1ccc([N+](=O)[O-])cc1`, 14.1 µM (active).
Under `Cc1nn(C)c2c1c(C(F)(F)F)cc(=O)n2C(C)C(=O)NCc1ccc(Cl)cc1` (stereo not drawn) stands “inactive”; under `O=C(CCSc1ccccc1)N1CCN(c2ccccc2F)CC1`, “inactive”; under `O=C1C=CC(=O)N1c1ccc(N2CCCCC2)cc1`, 17.8 µM (active).
Under `COc1cccc(Cn2c(SCc3ccc(C(=O)N4CCC(C)CC4)cc3)nc3ccncc32)c1` stands “inactive”; under `COc1ccc(-c2nc3cnccn3c2NC(C)(C)CC(C)(C)C)cc1O`, “inactive”; under `COc1cccc(-c2cc3nc(NCCOc4ccccc4Cl)n(C)c(=O)c3s2)c1`, “inactive”.
With `CCc1ccc(CN(Cc2ccco2)C(=O)c2ccccc2Cl)cc1`, the Potency result is “inactive”.
In the case of `COc1cc(/C=C/C(=O)O)cc(S(=O)(=O)Nc2ccccc2SC)c1OC` it was “inactive”; in that of `COc1cc(Cl)ccc1Nc1ncc(C(=O)N2CCN(c3ccccc3OC)CC2)c2ccccc12`, “inactive”.
As for `CC(C)Cn1c(C2CC(=O)N(c3ccccc3Cl)C2)nc2ccccc21` (stereo not drawn), the Potency result was “inactive”.
In the case of `CCc1nc2ccc(C(=O)Nc3cccc(OC)c3)cn2c1N(CCC(C)C)CCN(C)C` it was 11.2 µM (active); in that of `OCC(O)C(O)C(O)C(O)C=Nc1ccc(/C=C/c2ccnc3ccccc23)cc1` (stereo not drawn), “inactive”.
Under `COc1ccc(-c2nc(S(=O)(=O)c3ccccc3)c(N3CCCCC3)o2)cc1` stands “inactive”.
In the case of `N#CCC(=O)N/N=C/c1cn(Cc2ccc3ccccc3c2)c2ccccc12` it was 3.55 µM (active).
Consider `Cc1cccc(N(Cc2ccccc2)C(=O)c2ccccc2F)c1`, for which the Potency entry is “inactive”.
`CN(C(=O)CSc1nc2ccc(NC(=O)COc3ccccc3)cc2s1)c1ccccc1`: the Potency entry is “inactive”.
As to `OC(CBr)C[n+]1cccc2cc(Br)ccc21` (stereo not drawn), the Potency entry is “inactive”.
With `O=C(COC(=O)c1ccccc1OCCOc1ccccc1)Nc1cccc(Br)c1`, the Potency result is “inactive”.
In the case of `CSc1nc(-c2ccccc2)nc(C(Cl)Cl)n1` it was 5.01 µM (active); in that of `O=C(CN(Cc1ccccc1)C(=O)c1ccc2c(c1)OCCO2)NCc1ccc2c(c1)OCO2`, “inactive”; in that of `COc1ccc(CNC(=O)c2cc3c(=O)[nH]c4ccc(C)cc4c3s2)c(OC)c1`, “inactive”.
With `Cc1ccc(CNC(=O)C2(C(F)(F)F)C/C(=C\CCO)CCCO2)o1` (stereo not drawn), the Potency entry is “inactive”.
On to `c1ccc2c(CCN3CCNC[C@H]3Cc3cccc4ccccc34)cccc2c1`, for which the Potency is 12.6 µM (active).
Under `CCN(CC)S(=O)(=O)c1ccc(C)c(NC(=O)COc2ccc(Br)cc2Cl)c1` stands “inactive”.
As for `CCOC(=O)c1c(C)[nH]c(CCC(=O)NCCCN2CCN(c3cc(C)ccc3C)CC2)c1C`, the Potency entry was “inactive”.
With `Cc1onc(-c2ccc(F)cc2F)c1C(=O)Nc1cccc(C(F)(F)F)c1`, the Potency entry was “inactive”.
In the case of `O=C(CSc1nc2ccc(Nc3nc(N4CCOCC4)nc(N4CCOCC4)n3)cc2s1)NCc1ccco1` it was “inactive”; in that of `CCOC(=O)C1CCC(CN(Cc2ccc(OC)cc2)S(=O)(=O)c2ccc(F)c(C(=O)Nc3cc(C)ccc3C)c2)CC1` (stereo not drawn), “inactive”; in that of `CCCCC(O)(CCCC)C(=O)NN(C(=O)CCl)c1ccccc1`, “inactive”.
In the case of `O=S(=O)(N1CCOCC1)N1CCN(c2ccccc2F)CC1` it was “inactive”; in that of `COc1ccc(C(=O)Nc2ccccc2C(=O)N/N=C/c2ccc(O)c(OC)c2)cc1`, 3.55 µM (active).
Turning to `CCC(=O)N1CCc2cc(CNC(=O)Nc3ccccc3Cl)ccc21`, the Potency entry was “inactive”.
Turning to `CCOC(=O)c1scc(-c2ccccc2)c1S(=O)(=O)Nc1ccccc1F`, the Potency result is “inactive”.
With `Nc1ncc(S(=O)(=O)Nc2ccc(OC(F)(F)F)cc2)cn1`, the Potency entry is “inactive”.
On to `COc1ccc(-c2cn3nc(N4CCC(C(=O)Nc5cccc(C)c5C)CC4)sc3n2)cc1`, for which the Potency entry was “inactive”.
Under `C=CCNC(=S)N1CCN(CCN=Cc2c(C)[nH]n(-c3ccc([N+](=O)[O-])cc3)c2=O)CC1` stands “inactive”; under `Cc1ccc(Cl)cc1NC(=O)/C(C#N)=C\c1cn(Cc2ccc(F)cc2)c2ccccc12`, “inactive”; under `COc1cc(SC#N)ccc1N=Cc1c(C)[nH]n(-c2ccc(C)cc2)c1=O`, 12.6 µM (active).
With `Cc1cccc(N2CCN(C(=O)c3cc4c(=O)[nH]c5ccccc5c4n3C)CC2)c1C`, the Potency result was “inactive”.
